High-throughput results (PubChem BioAssay)
KCNH2 WT inh – qHTS for Inhibitors of KCHN2 3.1: Wildtype qHTS; activity change, % at 1.84 µM; 340,000 tested, 0.37% active; U2OS, BacMam KCNH2, thallium flux FluxOr; stronger effect = lower value; AID 720551, 2013; Voltage-gated inwardly rectifying potassium channel KCNH2 (Homo sapiens), Q12809;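 active means maximum activity change below -70%; inconclusive means maximum activity change between -70% and -50%; inactive means maximum activity change above -50%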; further: on the % scale 0 is the no-effect control and ±100 the full control effect
Target sequence (Q12809 whole entry, looked up): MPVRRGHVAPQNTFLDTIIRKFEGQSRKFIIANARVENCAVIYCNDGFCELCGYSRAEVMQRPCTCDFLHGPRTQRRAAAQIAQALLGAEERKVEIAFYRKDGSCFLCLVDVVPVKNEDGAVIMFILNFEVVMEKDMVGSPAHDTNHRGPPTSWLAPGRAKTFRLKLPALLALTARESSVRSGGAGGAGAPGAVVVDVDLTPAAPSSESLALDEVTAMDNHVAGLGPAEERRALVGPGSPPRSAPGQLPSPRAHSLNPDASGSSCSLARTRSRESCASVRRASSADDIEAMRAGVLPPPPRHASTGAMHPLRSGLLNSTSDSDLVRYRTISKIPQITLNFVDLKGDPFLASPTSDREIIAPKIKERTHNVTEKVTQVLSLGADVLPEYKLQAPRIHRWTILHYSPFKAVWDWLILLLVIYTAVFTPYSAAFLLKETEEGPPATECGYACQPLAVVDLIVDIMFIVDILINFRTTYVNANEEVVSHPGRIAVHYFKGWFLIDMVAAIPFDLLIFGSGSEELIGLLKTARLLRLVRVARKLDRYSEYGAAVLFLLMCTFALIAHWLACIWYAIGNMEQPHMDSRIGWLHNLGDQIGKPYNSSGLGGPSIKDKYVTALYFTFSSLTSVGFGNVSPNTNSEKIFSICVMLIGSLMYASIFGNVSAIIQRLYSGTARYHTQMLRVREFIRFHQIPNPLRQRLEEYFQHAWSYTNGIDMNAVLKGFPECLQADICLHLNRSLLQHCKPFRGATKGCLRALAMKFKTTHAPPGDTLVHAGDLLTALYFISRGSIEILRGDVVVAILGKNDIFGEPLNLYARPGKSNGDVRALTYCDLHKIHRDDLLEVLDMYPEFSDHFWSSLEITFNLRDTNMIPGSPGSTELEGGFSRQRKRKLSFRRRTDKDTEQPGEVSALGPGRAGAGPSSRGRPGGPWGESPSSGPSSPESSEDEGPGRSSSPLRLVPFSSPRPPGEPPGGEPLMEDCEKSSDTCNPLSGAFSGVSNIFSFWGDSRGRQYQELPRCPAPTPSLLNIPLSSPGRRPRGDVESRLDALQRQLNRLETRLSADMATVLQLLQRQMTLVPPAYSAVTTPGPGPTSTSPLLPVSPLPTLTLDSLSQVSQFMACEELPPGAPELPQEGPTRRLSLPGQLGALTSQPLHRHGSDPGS
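U2OS cells transduced with wild-type KCNH2 virus are loaded with FluxOr dye for 45 min, and thallium flux is measured in kinetic reads before and after stimulation buffer. Rate constants are normalized to DMSO controls.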
gsp antagonist – qHTS for Antagonists of gsp, the Etiologic Mutation Responsible for Fibrous Dysplasia/McCune-Albright Syndrome: qHTS. 340,000 tested, 0.4% active. AID 624288, 2012. Potency, µM (titrated, usually from 76.9 µM), for the others: top-dose activity change, negative = inhibition, hits mostly inhibitors. gsp-mutant cells, cAMP HTRF, 30 min; calls by dose curve; cell line not stated here;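 further: intracellular cAMP measured with PDE inhibitor Ro 20-1724 present during compound exposure; potency means the concentration at half of the fitted maximal effect; on the % scale 0 is the no-effect control and ±100 the full control effect; nearly all actives have a fitted effect of over 65% in size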
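G418-selected cells were plated in DMEM/10% FBS for 16-24 h at 37C, then treated with compounds plus the PDE inhibitor […] (300 uM solution added) for 30 min at 37C. Intracellular cAMP was measured by HTRF after 30 min lysis at room temperature.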
gsp agonist – qHTS for Agonist of gsp, the Etiologic Mutation Responsible for Fibrous Dysplasia/McCune-Albright Syndrome: qHTS | gsp mutant cells, cAMP HTRF, 30 min | Potency, µM (highest dose often 76.9 µM), without a hit: at the highest dose activation (cAMP increase), most hits filed as activators | 340,000 tested, 0.13% active | AID 624287, 2012; active means well fitted activation curve with a large enough effect; inconclusive means small, poorly fitted or top-dose-only effect, or another doubt; inactive means no such curve, though single readings can be large or run the other way; cell line not stated here;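 further: phosphodiesterase inhibitor Ro 20-1724 added with compounds to block cAMP breakdown; potency means the concentration at half of the fitted maximal effect; nearly all actives have a fitted effect of over 60% in size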
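Cells stably selected in G418 were plated at 2000/well, grown 16-24 hr, then given compounds in DMSO with the PDE inhibitor […] (300 uM solution added) for 30 min at 37C; cAMP was read by HTRF.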
pAkt inh – HTS Assay for Inhibitors of Akt Phophorylation: Primary Screen; activity change, % for hits at 50 µM; 360,000 tested, 0.32% active; Neuro2A IGF-stimulated pAkt S473 HTRF, 20 min; stronger effect = lower value; in the data active means activity change below about -80%; inconclusive means mostly about -51% to -80%; further: on the % scale 0 is the no-effect control and ±100 the full control effect
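Neuro2A cells (4,500/well, DMEM with 0.5% FBS) were treated with compound at a single 50 µM final concentration, stimulated with 6 nM IGF for 20 min at 37 °C, and lysed. Phospho-Akt Ser473 was read by HTRF as 665/615 ratio ×10^4.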
Glioma ERSR ind – qHTS for Inducers of the Endoplasmic Reticulum Stress Response (ERSR) in Human Glioma: qHTS | Potency, µM, for the others: top-dose activation, most hits filed as activators | 420,000 tested, 0.02% active | U87-MG GRP78 promoter luciferase reporter, 16 h; active means well fitted activation curve with a large enough effect; inconclusive means small, poorly fitted or top-dose-only effect; inactive means no such curve, though single readings can be large or run the other way; further: potency means the concentration at half of the fitted maximal effect; series mostly up to about 76 µM; % of control where 0% means no effect; nearly all actives have a fitted effect of over 35% in size
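Stably transfected U87-MG human glioma cells carrying a GRP78-based luminescent sensor were seeded at 1000 cells/well, pin-dosed with compounds and incubated 16 h. Luciferase reagent was then added, and end-point luminescence was read after 10 min at room temperature.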
KCNH2 3.1 block – qHTS for Inhibitors of KCHN2 3.1: Mutant qHTS; Potassium voltage-gated channel subfamily H member 2, brain isoform KCNH2 3.1 (human); U2OS KCNH2 3.1, thallium flux FluxOr; stronger effect = lower value; activity change, % (tested at about 1.8 µM); 340,000 tested, 0.95% active;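 active means maximum activity change below -70%; inconclusive means maximum activity change from -70% to -50%; inactive means maximum activity change above -50%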;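 further: thallium influx rate constant from kinetic fluorescence after stimulation buffer; on the % scale 0 is the no-effect control and ±100 the full control effect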
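Normalized rate constant (relative to positive and negative DMSO controls) derived from a 2 min kinetic fluorescence read after stimulation; U2OS cells expressing the 3.1 isoform via virus at 1.77 x 10^8 /mL.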
An asterisk follows results filed as active; i = inactive; u = inconclusive; x = no result given; [ ] = another dose, or the depositor's remark. Most compounds without a hit are left out; they make up all but 1.6% or so of the library.

SMILES	KCNH2 WT inh	gsp antagonist	gsp agonist	pAkt inh	Glioma ERSR ind	KCNH2 3.1 block
CN1CCC(N(Cc2cccs2)c2ccccc2)CC1	x	x	x	x	-1%	x
CCN1CCN(C(=O)N[C@H](C(=O)N[C@@H]2C(=O)N3[C@@H](C(=O)O)C(C)(C)S[C@@H]23)c2ccccc2)C(=O)C1=O	x	x	x	x	-2%	x
O=[N+]([O-])c1ccc(Nc2ccccc2)c2nonc12	1	-21%	17%	i	-6%	13
CCCCn1nc(C(=O)N(C)Cc2nc3ccccc3c(=O)[nH]2)c2ccccc2c1=O	-43	x	-111%	i	-3%	-75*
COc1ccc2c(c1)CCc1cnc(-n3ncc(C(=O)NCCCc4ccncc4)c3C)nc1-2	x	x	x	x	-2%	x
Cn1c(=S)c2[nH]c(SCCC(C)(C)C)nc2n(C)c1=O	-115*	12%	u	i	-3%	-49
O=[N+]([O-])c1ccc(N2CCN(Cc3ccccc3)CC2)nc1	2	6%	-8%[15.4 µM]	i	1%	4
O=C(NCc1ccccn1)C1CCCN(Cc2cnn(-c3ccccc3)c2-n2cccc2)C1 (stereo not given)	-6	-24%	-8%	-98%*	2%	5
CCCC(=O)N1CC(=O)Nc2ccc(F)cc2C1c1ccccc1 (stereo not given)	1	1%	u	i	-4%	-87*
Cc1cc(CNC(=O)CCN2Cc3cc(Cl)ccc3OC(C)C2)nn1C (stereo not given)	x	x	x	x	-3%	x
Fc1cccc(Cc2noc(CN3CCCN(C4Cc5ccccc5C4)CC3)n2)c1	-136*	-1%	5%	i	-2%	-91*
O=C(Nc1cccc(-c2csc(Nc3ccc(Cl)cc3)n2)c1)c1cccc(C(F)(F)F)c1	0	-5%	-12%	i	2%	-78*
O=C(C[C@@H]1C[C@H]2c3cc(NC(=O)C4CCC4)ccc3O[C@H]2[C@@H](CO)O1)NCc1ccc(-c2ccccc2)cc1	-10	x	32µM*	i	-8%	-19
O=C1C=CC(=O)N1c1ccccc1N1C(=O)C=CC1=O	-135*	u	-10%	i	-14%	-193*
CN(CC(=O)Nc1nc2ccccc2s1)S(=O)(=O)c1ccc(Cl)cc1	8	32µM*	-7%	i	4%	29
O=C(O)/C=C/c1cccnc1	-12	10%	u	i	-5%	-21
COCc1ccc(C(=O)N(C)CC2CCCN(CCc3ccc(Cl)cc3)C2)o1 (stereo not given)	-2	-8%	u	i	-1%	-74*
COc1cccc(SCc2noc(C(=O)NCCCN3CCOCC3)c2C(=O)NCCCN2CCOCC2)c1	0	-4%	-30%	i	-6%	-98*
NC(=O)c1ccccc1NC(=O)NC1CCCCC1	-3	5%	u	i	0%	-71*
CC(=O)c1c(C)[nH]c(C(=O)N2CCN(c3ccc(F)cc3)CC2)c1C	11	-8%	14%	i	0%	16
COc1cccc(NC(=O)c2cc3c(=O)n4ccccc4nc3n(CC(C)C)c2=N)c1	-74*	3%	-2%	i	-5%	-93*
COC(=O)c1ccc(NC(=O)C(=O)N2CCN(C(=S)Nc3cccc(OC)c3)CC2)cc1	0	-12%	7%	i	-1%	9
COc1ccc(OCC(=O)Nc2cccc(-c3nc4ccccc4o3)c2)cc1	6	13%	3%	i	-2%	-19
CCCCCCCCCCCC[n+]1ccc(C)c2ccccc21	x	x	x	x	-4%	x
O=C1C[C@H]2C=CCc3cccc(c32)CN1Cc1ccc(Cl)cc1	x	x	x	x	0%	x
SMILES	KCNH2 WT inh	gsp antagonist	gsp agonist	pAkt inh	Glioma ERSR ind	KCNH2 3.1 block
O=C(c1ccc2c(=O)n(C3CCCC3)c(=S)[nH]c2c1)N1CCCCCC1	1	32µM*	-9%[15.4 µM]	i	-2%	-4
CCCOc1ccc(CC(=O)NCc2ccco2)cc1OC	5	-9%	-16%	i	-4%	-8
CCOC(=O)C1(CCCc2ccccc2)CCN(CCCn2cccn2)CC1	-131*	10%	-80%	i	-3%	-111*
CCN(CC)CCN(C(=O)/C=C/c1cccs1)c1nc2ccc(C)cc2s1	-148*	5%	15%	i	-2%	-99*
COC(=O)c1ccc(Cc2ccc(C(=O)OC)o2)o1	-23	3%	2%	i	-2%	-2
Cc1ccc(CNS(=O)(=O)c2cc(F)ccc2CN2C(=O)c3cccnc3C2=O)o1	-13	-7%	u	i	0%	-8
CN(Cc1ccco1)C(=O)c1cc(NC(=O)C2CCC2)c2c(c1)nc(-c1ccncc1)n2C	x	x	x	x	-9%	x
COCC(=O)Nc1cc(C(=O)N2CCSCC2)cc2nc(-c3ccccc3)n(C)c12	x	x	x	x	-6%	x
CN(C)C1=NC[C@H](Cc2ccccc2)N1CCCCc1ccccc1	20	13%	40%	i	-2%	-92*
CNCCCOc1ccc2c(c1)CCC2	9	5%	-2%	i	-4%	-3
O=C(c1ccc2nc(-c3ccco3)c(-c3ccco3)nc2c1)N1CCN(c2ccccc2)CC1	11	-21%	0%	i	-5%	-4
Cc1cc(C)n2nc(C(=O)NCC3Cc4cccc(-c5ccc(S(C)(=O)=O)cc5)c4O3)cc2n1 (stereo not given)	x	x	x	x	3%	x
CC(=O)Nc1ccc2c3c(cccc13)C(=O)N(c1ccccc1)C2=O	5	-8%	35µM*	i	-1%	11
O=C(/C=C/c1cccc([N+](=O)[O-])c1)N1CCN(C(=O)c2ccco2)CC1	4	7%	-9%[15.4 µM]	i	-2%	1
O=C(COc1ccc2ccccc2c1Br)Nc1cccnc1	-45	17%	6.3µM*	i	2%	13
COc1ccc(OC)c(C2C=C(C34CC5CC(CC(C5)C3)C4)NC(=S)N2)c1 (stereo not given)	i	-10%	5%	i	-2%	u
OC1(c2ccc(OC(F)F)cc2)CSC(=Nc2cccnc2)N1Cc1ccco1 (stereo not given)	-17	32µM*	-17%	i	-7%	-3
CC(C)(C)n1ncc2c(=O)n(Cc3ccc(SC(F)(F)F)cc3)cnc21	x	x	x	x	-3%	x
Cc1cc(-c2ccnc(-n3ncc(C(=O)NCC4CCCN(C)C4)c3C3CC3)n2)c(C)s1 (stereo not given)	x	x	x	x	-2%	x
